# Measured values taken from PubChem BioAssay (Tox21).
# “And” between values parts separate entries of the source, which are not always exact repeats. Identical values can stand only once. Where a structure was tested more than once in an assay, its records may differ in their call. The source made the active and inactive calls. Calls come from the whole dose curve.
# Biological target: Muscarinic acetylcholine receptor M1 (Homo sapiens) (UniProt P11229)
# Experiment: Cholinergic receptor muscarinic 1 (CHRM1) small molecule agonists, cell-based qHTS assay (AID 1963589); note: nearly all actives have a fitted effect of over 35% in size
# Conditions: CHRM1-CHO cells, agonist mode, calcium flux fluorescence; series mostly up to 76.8 µM; activation: at the top concentration
# Description: National Center for Advancing Translational Sciences [NCATS]
# Division of Preclinical Innovation [DPI]
# U.S. Environmental Protection Agency [EPA]
# National Institutes of Environmental Health Sciences [NIEHS]
# National Toxicology Program [NTP]
# U.S. Food and Drug Administration [FDA]
# The CHRM1 is a muscarinic receptor. This receptor plays a crucial role in learning and memory processes and has long been identified as a promising therapeutic target for the improvement of cognitive decline in Alzheimer's disease (AD). The CHRM1-CHO cell line stably expressing human muscarinic acetylcholine receptor M1 (CHRM1) can be used for screening agonists and antagonists of interactions between CHRM1 and its ligands. The CHRM1-CHO Calcium Flux Assay is a homogeneous fluorescence-based assay for detecting the intracellular calcium level using FDSS kinetic plate reader system.
# CHRM1-CHO cells were dispensed at 1000 cells/3uL/well in 1536-well black-clear bottom plates using a Multidrop Dispenser. After the assay plates were incubated at a 37 C/5% CO2 incubator for 18 h, 3 uL of Dye Loading Buffer was transferred to the assay plate by a Flying Reagent Dispenser. The assay plates were incubated at 37 C for 1h. For agonist mode, 23 nL of compounds dissolved in DMSO, positive controls or DMSO only was transferred to the assay plate by a pin tool. […] Each test compound was measured at 15 concentrations in three independent runs.
# % is set by controls: 0 for no effect and ±100 for the full control effect; potency is the fitted concentration of half-maximal effect.
# Muscarinic acetylcholine receptor M1 (Homo sapiens), sequence (P11229 whole entry, looked up): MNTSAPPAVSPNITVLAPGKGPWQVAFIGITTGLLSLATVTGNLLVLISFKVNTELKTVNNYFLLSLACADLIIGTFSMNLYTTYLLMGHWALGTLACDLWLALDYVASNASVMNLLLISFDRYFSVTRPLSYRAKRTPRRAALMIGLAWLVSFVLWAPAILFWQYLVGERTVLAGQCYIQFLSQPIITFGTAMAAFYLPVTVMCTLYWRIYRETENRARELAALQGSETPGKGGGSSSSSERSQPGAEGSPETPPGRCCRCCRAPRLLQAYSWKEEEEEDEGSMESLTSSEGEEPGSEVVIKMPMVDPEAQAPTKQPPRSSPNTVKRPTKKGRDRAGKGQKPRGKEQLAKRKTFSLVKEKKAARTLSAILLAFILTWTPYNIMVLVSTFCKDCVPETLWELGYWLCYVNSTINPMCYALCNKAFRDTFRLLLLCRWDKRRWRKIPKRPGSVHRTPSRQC
SMILES,activation,Potency
COc1ccc2cccc(CCNC(C)=O)c2c1,-0.185% [at 35.3 µM] (inactive),–
CCCC/C=C\CCCCCCCCCC=O,-0.0507% (inactive),–
CC1CC(=O)CC(C)(C)C1 (stereo not given),22.9% (inactive),–
CCCCC1CCC(O)CC1 (stereo not given),-0.494% (inactive),–
CC(C)CC(O)CC(C)C,0.066% (inactive),–
C/C=C/CO,0.468% (inactive),–
CCCCCCOC(=O)c1ccccc1O,0.505% (inactive),–
Cc1ccc(N)cc1[N+](=O)[O-],-0.0525% (inactive),–
C=CC(=O)OCCOC1C2CCC1C1CC=CC12 (stereo not given),0.0965% [at 15.8 µM] (inactive),–
COc1c2ccoc2cc2oc(=O)ccc12,-0.999% (inactive),–
CC(CCO)CCc1ccccc1 (stereo not given),-0.0501% (inactive),–
COCC(O)CO (stereo not given),0.0842% (inactive),–
C=CC(=O)O[C@H]1C[C@@H]2CC[C@@]1(C)C2(C)C,0.337% (inactive),–
C=C1CC/C=C(\C)CC[C@@H]2[C@@H]1CC2(C)C,0.227% (inactive),–
CC1(C)Oc2ccc(C#N)cc2[C@@H](N2CCCC2=O)[C@@H]1O,1.53% [at 35.3 µM] (inactive),–
ClC/C=C\CCl,0.753% (inactive),–
CNCCS(=O)(=O)O,2.2% (inactive),–
CN(C)c1ccc(Cc2ccc(N(C)C)cc2)cc1,–,inactive
Nc1c2ccccc2nc2ccccc12,–,inactive
Nc1cc([N+](=O)[O-])ccc1O,–,inactive

SMILES,activation,Potency
Fc1c(F)c(F)c(Br)c(F)c1F,0.425% (inactive),–
O=C(O)/C=C/c1cnc[nH]1,0.133% (inactive),–
Nc1ccc(N)c(Cl)c1,–,inactive and 43.6 µM (active)
O=C(CCN1CCN(CCO)CC1)N1c2ccccc2Sc2ccc(C(F)(F)F)cc21,-0.513% [at 35.3 µM] (inactive),–
CCCCC(O)/C=C(C)/C=C/C=C/C(=O)N1CCCC1=O (stereo not given),-0.372% [at 35.3 µM] (inactive),–
O=[N+]([O-])c1cncn1CCN1CCOCC1,-0.413% [at 35.3 µM] (inactive),–
c1ccc(CNCc2ccccc2)cc1,-0.986% (inactive),–
CCCc1ccc(O)cc1,-1.11% (inactive),–
FC(F)(F)c1ccccc1Cl,0.165% (inactive),–
CC/C=C\CCOC(=O)CC,0.0034% (inactive),–
O=C1c2ccccc2CCc2ccccc21,–,inactive
CO[Si](CCCNCCNCCN)(OC)OC,0.0065% (inactive),–
CC(C)(C)NC(N)=O,-0.305% (inactive),–
COC(=O)c1cc(S(N)(=O)=O)ccc1OC,0.0398% [at 35.3 µM] (inactive),–
CC1=NN(c2ccc(S(=O)(=O)O)cc2)C(=O)C1,0.0585% (inactive),–
C1CCC(SSC2CCCCC2)CC1,0.614% (inactive),–
C=CC(=O)NC(C)C,-0.0703% (inactive),–
O=S(=O)(O)c1cc(O)c(O)c(S(=O)(=O)O)c1,0.291% (inactive),–
O=C1OC(=O)C2CC=CCC12 (stereo not given),1.37% (inactive),–
CCCCCCCC(=O)N(C)C,-0.331% (inactive),–
